# “And” between values parts separate entries of the source, which are not always exact repeats. Equal values may be shown once. Screen size: about 2,100 compounds; about 1,100 (52%) were called active. About 29% were inconclusive and are not listed. The set was probably picked from earlier hits. This is one part of the list. Values without a mark were called inactive. Calls follow the shape of the dose curve; as a rule, active = well fitted inhibition curve with a large enough effect; inconclusive = small, poorly fitted or top-dose-only effect; inactive = no such curve, though single readings can be large or run the other way.
# Target: DNA dC->dU-editing enzyme APOBEC-3F (Homo sapiens) (UniProt Q8IUX4)
# Sequence (Q8IUX4 whole entry, looked up): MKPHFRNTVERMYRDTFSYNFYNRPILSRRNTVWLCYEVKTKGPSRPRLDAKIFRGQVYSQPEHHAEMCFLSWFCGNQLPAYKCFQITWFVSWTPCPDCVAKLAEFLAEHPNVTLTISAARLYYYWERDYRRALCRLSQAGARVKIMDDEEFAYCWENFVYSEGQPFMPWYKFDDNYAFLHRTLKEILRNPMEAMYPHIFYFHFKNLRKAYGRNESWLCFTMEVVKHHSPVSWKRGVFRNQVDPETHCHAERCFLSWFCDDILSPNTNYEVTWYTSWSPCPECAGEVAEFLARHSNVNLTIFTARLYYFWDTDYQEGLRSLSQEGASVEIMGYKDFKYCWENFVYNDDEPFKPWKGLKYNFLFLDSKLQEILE
# Test: qHTS for inhibitors of Vif-A3F interactions: Cherry picks counterscreen; also: nearly all actives have a fitted effect of over 65% in size
# Settings: HeLa A3F-eYFP/Vif cells, eYFP fluorescence, 24 h; series mostly up to 46.1 µM; activity, negative = inhibitor: at the top concentration
# Method in brief: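 Rescue of Vif-driven A3F-eYFP degradation read as cellular eYFP fluorescence after 24 h compound exposure (several concentrations) in stable HeLa cells; MG132 (2 mM stock) as positive control.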
# % is scaled to controls: 0 for no effect and ±100 for the full control effect; potency is read from the fitted curve at half-maximal effect.
Structure (SMILES),Potency,"activity, negative = inhibitor"
N#Cc1sc2nc(-c3cccs3)cc(-c3ccc(Cl)cc3)c2c1N,12.5 µM (active),
FC(F)(Cl)c1nnc2ccc(Cl)nn12,6.27 µM (active),
O=C(Nc1ccc([N+](=O)[O-])cc1)C(Cc1ccccc1)N1C(=O)c2cccc3cccc(c23)C1=O (stereo not drawn),15.8 µM (active),
CCC(=O)Nc1nc2ccc(NC(=O)c3cc(OC)c(OC)c(OC)c3)cc2s1,,-5.46% [at 36.9 µM]
CCSc1nccc(-c2nn(-c3ccc(C)cc3)ccc2=O)n1,7.04 µM (active),
CC(=O)Nc1cccc(-c2ccnc3c2CC(C(=O)NCc2cccs2)O3)c1 (stereo not drawn),5.59 µM (active),
CCCN1C(=O)S/C(=C\c2ccc(N3CCOCC3)o2)C1=O,3.96 µM (active),
COc1ccc(C(=O)NC(=S)NCc2cccnc2)cc1Cl,,6.65%
CC[n+]1c(/C=C/N(C)c2ccccc2)oc2ccc(F)cc21,17.7 µM (active),
CN1C(=O)c2cccc(NCCCN3C(=O)c4ccccc4C3=O)c2C1=O,18.4 µM (active),
CN(Cc1cnn(Cc2ccccc2)c1)C(=O)c1cccc(S(=O)(=O)N2CCOCC2)c1,11.2 µM (active),
COc1ccc(NC(=O)C2(C)Cc3c(-c4cccc(NC(C)=O)c4)ccnc3O2)cn1 (stereo not drawn),7.04 µM (active),
O=C1CC(c2cc(Br)ccc2F)c2cc3c(cc2N1)CCC3 (stereo not drawn),1.12 µM (active),
CCOC(=O)c1ccc(NC(=O)CSc2nc(-c3cccs3)cc(C(F)(F)F)c2C#N)cc1,16.4 µM (active),
Cn1cc(C2=C(c3ccc(Cl)cc3Cl)C(=O)NC2=O)c2ccccc21,14.6 µM (active) and 20.6 µM (active),
CCOC(=O)c1ccc(N=Nc2c(C)c(C#N)c(O)[nH]c2=O)cc1,,-26.8%
COc1cccc(/C=N/n2c(C3CCCCC3)n[nH]c2=S)c1O,,3.52%
Cc1coc(NC(=O)CSc2nc(-c3ccncc3)cc(C(F)(F)F)c2C#N)n1,7.31 µM (active),
COc1ccc(N=Cc2sc(O)c3ccccc23)cc1,15.8 µM (active),
COc1ccc(NC(=O)CSc2nc3c(oc4ccccc43)c(=O)n2Cc2ccco2)cc1Cl,18.4 µM (active),
O=C(Nc1cc(Cl)ccc1-n1cncn1)c1ccc([N+](=O)[O-])s1,14 µM (active),
CCc1ccc(N=Nc2ccc(O)c3[nH]cnc23)cc1,8.2 µM (active),
COc1ccc(C2C(C#N)=C(N)Oc3c2ccc2cccnc32)cc1OC (stereo not drawn),3.53 µM (active),
O=C(NCc1cccc(F)c1)c1cccc2c1C(=O)c1ccc(N3CCCC3)cc1S2(=O)=O,17.7 µM (active),

Structure (SMILES),Potency,"activity, negative = inhibitor"
COc1ccc(C(=O)N/N=C/c2ccccc2OC(=O)c2ccccc2)cc1,3.96 µM (active),
Cc1c(NC(=O)c2csc3c2CCCC3)c(=O)n(-c2ccccc2)n1C,,9.75%
O=C(N/N=C\C=C\c1ccc([N+](=O)[O-])o1)c1cccs1,15.8 µM (active),
COc1cc(/C=C2/CCC/C(=C\c3cc(O)c(OC)c(Cl)c3)C2=O)cc(Cl)c1O,13 µM (active),
COC(=O)CCS(=O)(=O)c1nc(-c2ccccc2)cc(C(F)(F)F)n1,12.5 µM (active),
Cc1cccc(C)c1OCCNC(=O)C(=O)NCc1ccco1,2.8 µM (active),
Cc1ccc2c(CC(=O)NCc3ccco3)coc2c1C,9.94 µM (active),
CN(C)c1ccc(/C=C2\Oc3ccc(C#Cc4cccc(N)c4)cc3C2=O)cc1,15.8 µM (active),
CN1C2CCC1/C(=C\c1ccccc1)C(=O)/C2=C\c1ccccc1,15.8 µM (active),
CCN1C/C(=C\c2cccc([N+](=O)[O-])c2)C(=O)/C(=C/c2cccc([N+](=O)[O-])c2)C1,2.5 µM (active),
C/C(=N\Nc1nccnc1Cl)c1ccc(Cl)c(Cl)c1,,-1.06%
Cc1ccc(NC(=S)N=Nc2c(O)n(C)c3ccc(S(=O)(=O)N4CCOCC4)cc23)cc1,,7.68%
O=C1/C(=C\c2ccc(O)cc2)SC(=S)N1Cc1ccccc1,,27.8%
O=C(/C=C/c1ccc(Cl)cc1)c1ccc([N+](=O)[O-])o1,9.94 µM (active),
O=c1c2cc3ccccc3n2cnn1Cc1ccccc1F,14 µM (active),
Nc1c(C(=O)N/N=C/c2cccnc2)oc2nc(-c3ccccc3)cc(-c3ccco3)c12,4.11 µM (active),
COc1ccc(C)cc1Nc1c2c(nc3ccccc13)CCC2,1.98 µM (active),
COc1cc(C(=O)OCC(=O)Nc2ccc(N3CCOCC3)cc2)ccc1OCC(C)C,,12% [at 36.9 µM]
COc1ccc(C(=O)Nc2cc(C(C)=O)c(/C=C/N(C)C)oc2=O)cc1,12.5 µM (active),
Cc1[nH]c2ccccc2c1/C=C/C(=O)c1ccccc1,23.1 µM (active),
CSCC[C@H](NC(=O)[C@H](Cc1ccccc1)n1c(=O)[nH]c2ccccc2c1=O)C(=O)N1CCC[C@@H]1C(=O)O,,-11.6% [at 36.9 µM]
CCc1cccc2cc3c(N)c(C(=O)Nc4ccc(S(=O)(=O)N5CCCC5)cc4)sc3nc12,6.27 µM (active),
CCOC(=O)/C=c1/s/c(=C/c2ccc3cc(OC)ccc3c2)c(=O)n1CC(=O)NCC1CCCO1 (stereo not drawn),18.4 µM (active),
O=[N+]([O-])c1ccccc1SNc1ccccc1,,-29% [at 36.9 µM]

Structure (SMILES),Potency,"activity, negative = inhibitor"
Cc1ccc(CNC(=O)c2cccc(Nc3nc4ccccc4n4nnnc34)c2)cc1,20.6 µM (active),
COC(=O)C1=COC(C)C2CN3CCc4c([nH]c5cc(OC)c(OC)cc45)C3CC12 (stereo not drawn),,-28.4%
COc1ccc(-n2c(O)c(/C=N/NS(=O)(=O)c3ccc(C)c([N+](=O)[O-])c3)c3ccccc3c2=O)cc1OC,6.51 µM (active),
C=CCN1C=CC(=CC=C(C#N)C#N)C=C1,17.7 µM (active),
O=c1c2ccccc2nc(/C=C/c2ccc([N+](=O)[O-])o2)n1CCCO,23.1 µM (active),
CC(=O)N1CCc2c(sc(NC(=O)CSc3ccccc3)c2-c2nc3ccccc3s2)C1,16.4 µM (active),
Cc1ccc2nc(C)c(C(=O)NN=C3CCCCCC3)n2c1,,-27.5% [at 36.9 µM]
Cc1cccc(C(=O)Nc2nnc(C3=COCCO3)o2)c1,,-6.45%
O=C1c2cccc3c([N+](=O)[O-])c(O)cc(c23)C(=O)N1Nc1ccccc1,23.1 µM (active),
O=c1[nH]c2ccccc2nc1/C=C(\O)c1cccs1,16.4 µM (active),
CC1(C)Cc2ccccc2C2CC(O)C(=O)N21 (stereo not drawn),18.4 µM (active),
Cc1ccc2ccc3cc(C(=O)Nc4ccc(C)c(F)c4)nc3c2[nH]1,18.4 µM (active),
C[C@]12CCC[C@H](O1)c1c(cc3c(c1O)C(=O)c1c(O)cc(O)cc1C3=O)O2,20.6 µM (active),
COC(=O)c1sccc1NC(=S)Nc1cc(C)cc(C)c1,,7.32%
CCOC(=O)c1ccc(NC(=S)NC(=O)C2CCCC2)cc1,,-5.14%
Clc1ccccc1/C=N/NC1=Nc2cccc3cccc1c23,16.4 µM (active),
CCOC(=O)c1ccc(NC(=O)CSc2nc(-c3ccc(F)cc3)cc(C(F)(F)F)c2C#N)cc1,18.4 µM (active),
CCOc1ccccc1C1CC(=O)NC2=C1C(=O)CCC2 (stereo not drawn),12.5 µM (active),
N#CC1=C(N)Oc2cc(N)ccc2C1c1ccc(F)cc1F (stereo not drawn),20.6 µM (active),
Cc1cc(C)nc(-n2nc(C)cc2NC(=O)c2ccc(F)cc2F)n1,,-4.7%
Nc1[nH]c2cc([N+](=O)[O-])ccc2c1-c1ccccn1,20.6 µM (active),
N#CCSc1ccccc1NC(=O)COc1ccc(-c2nnco2)cc1,17.7 µM (active),
COc1cc2c(cc1OC)CN(C(=O)/C=C/c1cccs1)CC2,2.8 µM (active),
NC(=O)C1CCN(c2nc3ccccc3nc2NS(=O)(=O)c2ccc(Br)cc2)CC1,16.4 µM (active),

Structure (SMILES),Potency,"activity, negative = inhibitor"
CCS(=O)(=O)c1nn2c(N)c(/C=C3/C=CC(=O)C(OC)=C3)c(=O)nc2s1,,47.2%
CC(C)n1c(O)c(N=Nc2ccc(Cl)nn2)c2ccccc21,18.4 µM (active),
COc1cccc(N2CCN(Cc3nc4scc(-c5ccccc5)c4c(=O)[nH]3)CC2)c1,9.94 µM (active),
CCN1C(=O)/C(=C/C=C2\N(CC)c3cc(S(=O)(=O)N(C)C)ccc3N2c2ccccc2)SC1=S,6.27 µM (active),
CCN(C)c1ccc(/C=C/c2ccnc3ccccc23)cc1,23.1 µM (active),
CCOc1ccccc1C(=O)Nc1c(C(=O)Nc2ccc(F)cc2)oc2ccccc12,0.92 µM (active),
CCNC(=S)N/N=C(\C)c1ccc(N2CCOCC2)cc1,,-2.23%
N#C/C(=C/c1ccc(N2CCCCC2)o1)c1cccc(F)c1,4.11 µM (active),
O=[N+]([O-])c1ccc(-c2ccc(/C=N/Nc3nc(NCc4ccccc4)nc(N4CCOCC4)n3)o2)cc1,18.4 µM (active),
CCC(=C/c1sc2ccc3ccccc3c2[n+]1C)/C=C1\Sc2ccc3ccccc3c2N1C,,-5.46%
O=C(NC(=S)Nc1ccccc1N1CCCCC1)c1ccccc1,,-14.4%
Cc1[nH]c2ccccc2c1/C=C/c1ccc2ccccc2n1,18.4 µM (active),
CCCCOc1ccc2c(c1)/C(=C(\C(Cl)=C(Cl)Cl)[N+](=O)[O-])N2,,-6.09%
N#CC1=C(S)N(c2ccc(F)cc2)C2(CCCCC2)NC1=O,,16.2%
Cc1ccc(C(=O)NN(C)c2nc3ccccc3nc2C(F)(F)F)cc1,2.8 µM (active),
O=C(Cc1ccccc1)N/N=C/c1ccc(-c2ccc([N+](=O)[O-])cc2)o1,15.8 µM (active),
COc1cc(-c2noc(C)c2/C=C/c2ccc(OC(C)=O)cc2)cc(OC)c1OC,0.627 µM (active),
CCSc1nc2ccccc2n1C(=O)/C=C/c1ccc(OC)c(OC)c1,4.98 µM (active),
Cc1ccc(C2=NN(C(=O)c3cccs3)C(c3ccccc3O)C2)cc1 (stereo not drawn),,-4.39% [at 36.9 µM]
COc1ccc(NC2=CC(=O)CC(c3ccccc3)C2)c(OC)c1 (stereo not drawn),5.59 µM (active),
COc1ccccc1NC(=O)Cc1ccc(-c2ccccc2)cc1,,-0.174%
